Most compounds without a hit are left out; they make up all but 9.4% or so of the library.
SMN2 splice enh: increases expression of the SMN2 splice variant. HEK293 SMN2-luciferase splicing reporter, luminescence, 30-36 h. Potency, µM (highest dose often 46.1 µM), without a hit: top-dose activity change, positive = activation, hits mostly activators. 210,000 compounds, 2.8% hits. AID 1458; also: % of control where 0% means no effect; nearly all actives have a fitted effect of over 55% in size
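HEK293 cells carry an SMN2 […]–luciferase reporter in which exon 7 inclusion puts luciferase in frame. Cells were plated 10-12 h before compound addition, then incubated 30-36 h at 37C. ONE-Glo luminescence was read; sodium butyrate at 4.5 mM final served as control.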
NPC1 promoter act: NPC1 promoter activation | AID 485313 | Huh7 NPC1 promoter luciferase reporter, 24 h | Potency, µM (titrated, usually from 9.22 µM), without a hit: top-dose activation, usual class: activators | 320,000 compounds, 2.4% hits; also: % of control where 0% means no effect; nearly all actives have a fitted effect of over 60% in size
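Cells: Huh7 expressing luciferase under the NPC1 promoter, 1500/well. Seeded 2 h, compound added, incubated 24 h at 37 °C. Luciferase reagent, 10 min ambient, then luminescence.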
ELG1 DNA repair: ELG1-dependent DNA repair inhibition | AID 504467 | Potency, µM (series often up to 46.1 µM), inactives show at the top dose activity change, negative = inhibition, usual class: inhibitors | HEK293T ELG1-luciferase reporter, luminescence, 16 h; DNA damage induced by 5-fluorouridine | 330,000 compounds, 2.3% hits; also: % is scaled to controls: 0 for no effect and ±100 for the full control effect; nearly all actives have a fitted effect of over 55% in size
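Reporter activity after DNA damage by 5-fluorouridine is monitored. Compound-treated cells incubate 16 hr at 37 °C, then ONE-Glo is added for 30 min before luminescence reading.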
ELG1 genotoxic: genotoxicity induction in ELG1-luciferase HEK293T cells | HEK293T ELG1-luciferase reporter, luminescence, 16 h | Potency, µM (titrated, usually from 46 µM), inactives show at the highest dose activity change, positive = activation, usual class: activators | 330,000 compounds, 1.3% hits | AID 504466; also: % of control where 0% means no effect; nearly all actives have a fitted effect of over 60% in size
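Genotoxicity was scored as increased ELG1-luciferase reporter signal, measured by ONE-Glo luminescence (30 min, room temperature). Compound or vehicle exposure of the HEK293T reporter cells lasted 16 hr at 37°C.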
Rab9 prom act: Rab9 promoter activation | Huh7 Rab9 promoter-luciferase reporter, luminescence, 24 h | Potency, µM (doses to about 9.22 µM), for the others: at the top dose activation, negative = inhibition, most hits filed as activators | 320,000 compounds, 2.8% hits | AID 485297; also: % of control where 0% means no effect; nearly all actives have a fitted effect of over 60% in size
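Steps: seed 1500 Huh7 Rab9-luc cells per well, rest 2 h at 37 °C; add compound in DMSO; incubate 24 h; add luciferase reagent, 10 min ambient; read luminescence.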
FLuc counter: firefly luciferase modulation, counter-screen for miR-21 project | Potency, µM (highest dose often 57.5 µM), for the others: at the highest dose activity change, negative = inhibition, actives largely listed as inhibitors | purified FLuc, Km substrates, luminescence inhibition | 360,000 compounds, 6.9% hits | AID 588342 | P08659;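 also: plate controls were vehicle for no effect and reference inhibitor for full effect; nearly all actives have a fitted effect of over 55% in size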
Target sequence (P08659 whole entry, looked up): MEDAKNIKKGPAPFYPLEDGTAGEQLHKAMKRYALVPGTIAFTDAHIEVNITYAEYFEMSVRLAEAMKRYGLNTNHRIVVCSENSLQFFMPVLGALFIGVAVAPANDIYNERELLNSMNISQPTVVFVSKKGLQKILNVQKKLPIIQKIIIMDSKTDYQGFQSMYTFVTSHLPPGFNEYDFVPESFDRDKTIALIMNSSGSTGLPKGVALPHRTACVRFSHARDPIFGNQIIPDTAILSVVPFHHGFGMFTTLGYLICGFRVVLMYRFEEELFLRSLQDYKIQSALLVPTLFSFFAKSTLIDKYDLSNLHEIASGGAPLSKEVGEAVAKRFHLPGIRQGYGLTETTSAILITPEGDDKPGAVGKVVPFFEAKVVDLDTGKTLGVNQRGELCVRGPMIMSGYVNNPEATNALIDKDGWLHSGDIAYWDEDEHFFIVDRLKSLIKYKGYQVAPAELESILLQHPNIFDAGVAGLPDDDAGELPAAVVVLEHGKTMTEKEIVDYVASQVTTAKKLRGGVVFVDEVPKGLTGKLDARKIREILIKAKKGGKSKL
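Biochemical qHTS of compounds, final roughly 60 µM downward over six points, against 10 nM purified firefly luciferase using Km concentrations of substrates (10 uM D-luciferin, 10 uM ATP) in Tris acetate pH 7.5 buffer; luminescence output.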
Numbers without * were called inactive; u = inconclusive; x = no result shown; [ ] = remark or other dose. Calls follow the shape of the dose curve; as a rule, active = well fitted curve in the direction sought with a large enough effect; inconclusive = small, poorly fitted or top-dose-only effect, or another doubt; inactive = no such curve, though single readings can be large; an effect the other way counts as inactive or inconclusive. Potency is read from the fitted curve at half-maximal effect.

SMILES | SMN2 splice enh | NPC1 promoter act | ELG1 DNA repair | ELG1 genotoxic | Rab9 prom act | FLuc counter
CC(C)Oc1ccc(C(=O)Nc2ccc3c(c2)n(C)c(=O)n3C)cc1 | x | 0% | u | 23µM* | 2% | 12µM*
COc1ccc(C(=O)CCC(=O)Nc2cccnc2)cc1OC | x | 0% | 20% | -1% | -3% | 0%
CC(=O)c1ccc(NC(=O)c2nn(C)c3c2COc2ccccc2-3)cc1 | x | x | x | x | x | 4%
CCc1ccc(CNC(=O)Cn2nc(C)c3nn(-c4ccc(Cl)cc4)c(C)c3c2=O)cc1 | x | x | x | x | x | 1%
N=S(=O)(O)Cc1noc2ccccc12 | -30% | -1%[46.1 µM] | x | x | -2%[46.1 µM] | x
CCCCN(C)S(=O)(=O)c1cc(-c2cc(C)no2)ccc1C | x | x | x | x | x | -17%
Cc1ccc(Nc2c3c(nc4nncn24)CCC3)cc1C | 3% | x | x | x | x | -15%
Clc1ccccc1/C=N/NC1=Nc2cccc3cccc1c23 | 5.6µM* | u | u | 16µM* | 4.5µM* | 0.85µM*
CCc1ccc(CNc2ncnc3onc(-c4ccc(Cl)cc4)c23)cc1 | -6% | x | x | x | x | -5%
CCN(CC)S(=O)(=O)c1cc(C(=O)Nc2ccccc2[N+](=O)[O-])ccc1Cl | -8%[1.84 µM] | u | u | u | u | 9.5µM*
Cc1noc(NS(=O)(=O)c2ccc(N/C=C/C(=O)c3ccc(F)cc3)cc2)c1C | -27% | 5% | u | -5% | 17% | 21µM*
Clc1ccc(Cn2nc(-c3ccccc3)nc2-c2ccccc2)cc1 | u | 22% | u | 11% | 23% | 15µM*
O=C(CSc1n[nH]c(-c2ccncc2)n1)NC1CCS(=O)(=O)C1 (configuration not stated) | 7% | 7% | -5% | -9% | -5% | -4%
O=C(Nc1ccccc1C(=O)Nc1ccccc1)c1ccccc1F | x | -3% | 2% | -1% | -3% | 0%
Cn1c(=O)c2c(nc(NCCc3ccccc3)n2Cc2ccc(Cl)cc2)n(C)c1=O | 8% | x | x | x | x | -13%
Cc1cc(C(=O)Cn2nc(C(=O)O)c3ccccc3c2=O)c(C)n1C1CC1 | 6% | 15% | 9% | 13% | 30% | -17%
COc1ccc(C(=O)NCC(=O)OCC(=O)Nc2cccc(S(=O)(=O)N3CCCC3)c2)cc1 | x | -3% | 17% | -1% | -9% | 12µM*
COc1cccc(-n2c(SCC(N)=O)nc3c([nH]c4ccccc43)c2=O)c1 | 13µM* | 1% | -27% | 14% | 2% | -12%
CCCn1c(C)nc2c(N3CCOCC3)nc(C)nc21 | -23% | x | x | x | x | x
O=C(c1ccc2nsnc2c1)N1CCN(c2ccc([N+](=O)[O-])cc2)CC1 | x | -1% | 16µM* | -6% | -3% | 1%
CCOC(=O)c1c(-c2ccc(Br)cc2)csc1NC(=O)c1ccc(C(C)(C)C)cc1 | 2% | x | x | x | x | -4%
O=C(O)c1cc(N(Cc2ccccc2O)Cc2cc(O)ccc2O)ccc1O | -11% | x | x | x | x | x
O=C(c1cccc(Cl)c1)N1CCN(c2ncnc3c2cnn3-c2ccccc2)CC1 | -37% | -5% | 12µM* | -7% | -17% | -15%
COc1ccc(NC(=O)NNC(=O)c2cc(C3CC3)nc3ccccc23)c(OC)c1 | x | 0% | 13µM* | -10% | 9% | -4%
Cc1ccc(-c2cc(C(=O)NCCCN3CCOCC3)c3ccccc3n2)cc1C | x | 5% | 9% | -4% | 1% | 12µM*
SMILES | SMN2 splice enh | NPC1 promoter act | ELG1 DNA repair | ELG1 genotoxic | Rab9 prom act | FLuc counter
CCOC(=O)c1[nH]c2ccc(Cl)cc2c1NC(=O)/C=C/c1ccc2c(c1)OCO2 | -24% | -10% | -2% | 14% | -16% | 6%
CCCN(CCC)CCCNC(=O)c1ccc2c(Cl)c3c(nc2c1)CCC3 | x | 1% | 4% | -1% | 0% | -5%
c1ccc2oc(-c3[nH]ncc3CN3CCC(N4CCSCC4)CC3)cc2c1 | x | 0% | 0% | -3% | -32% | -2%
COc1cccc(NC(=O)Nc2nc(SC(C)(C)C)ns2)c1 | x | 17% | 0% | 2% | 8% | 11µM*
O=C1N/C(=N/S(=O)(=O)Cc2ccccc2)S/C1=C/c1ccc2c(c1)OCO2 | x | -2% | 3% | -2% | -5% | 27µM*
CCOc1ccc(N(CC(=O)N2CCN(c3ccc(F)cc3)CC2)S(=O)(=O)c2c(C)noc2C)cc1 | x | -18% | 3% | -6% | -2% | 0%
O=C(O)C1Cc2ccccc2CN1C(=O)COc1ccc(Br)cc1 (configuration not stated) | -17% | 0% | -8% | 3% | -1% | -20%
CC(=O)c1ccc(N=Nc2ccc(N)cc2)cc1 | x | 0.4µM* | u | u | 0.32µM* | 1.5µM*
COCC(C)n1c(C)cc(C(=O)CSc2nc(C)c(C)c(C)n2)c1C (configuration not stated) | x | -7% | -22% | -4% | -7% | -19%
COc1cc(C2Nc3cccc4cccc(c34)N2)ccc1O | x | u | -9% | -2% | 18% | 13µM*
Cc1nn(-c2ccccc2)c(C)c1C(=O)OCC(=O)Nc1ccccc1 | x | u | u | 11% | u | 9.5µM*
[Cu].[NH-][C@H](CC(=O)O)C(=O)O.[NH-][C@H](CC(=O)O)C(=O)O | 1%[9.22 µM] | x | x | x | x | x
Cc1nc(N2CCCC2)c2c(C(=O)N3CCN(c4cccc(C)c4C)CC3)c(C)oc2n1 | x | x | x | x | x | 2%
CC(=O)N1CCc2cc(CNC(=O)Nc3cc(Cl)ccc3C)ccc21 | x | x | x | x | x | 6%
CN1N=C2c3ccccc3CCC2C1c1ccc(C(F)(F)F)cc1 (configuration not stated) | x | 26% | 7% | 0% | 24% | u
O=C(Nc1ccc2oc(-c3ccccc3)nc2c1)c1ccco1 | 13µM* | 1.8µM* | u | u | 2.5µM* | 4.8µM*
CCOC(=O)COc1ccc(C)cc1C(=O)c1ccn2nc(-c3ccc(Cl)cc3)cc2n1 | 7% | x | x | x | x | -4%
Cc1cccc(-c2noc(-c3ccno3)n2)c1 | x | 29% | u | u | u | 21µM*
Cc1cc(C)c(-c2nc3ccccc3s2)[nH]1 | x | 4% | u | u | 9% | 4.8µM*
O=C(CCSCc1ccc(Cl)cc1)N1CCN(c2ccccc2F)CC1 | x | x | x | x | x | -10%
COc1ccc(NCc2nc3ccccc3n2CCOc2ccc(C)cc2)cc1 | -23% | 16% | u | u | 14% | u
Oc1ccccc1-c1nc(/C=C/c2ccccc2Cl)no1 | -2% | x | x | x | x | 0.19µM*
COc1cc(OC)c(NC(=O)Cn2c(=O)nc(-c3ccccc3)c3ccccc32)cc1Cl | 4% | x | x | x | x | -10%
C=CCNC(=O)Nc1ccc2oc(C)nc2c1 | -6% | 7% | 24% | -4% | 9% | -11%
Cc1ccccc1NS(=O)(=O)c1cc(C(=O)NCCSC2CCCCC2)ccc1C | -17% | 1% | u | -12% | -2% | 5%
Oc1cc(O)cc(/C=C/c2ccc(O)c(O)c2)c1 | 32µM* | u | u | 5.2µM* | -34%[46.1 µM] | 9.5µM*

Bioassay records as filed in PubChem BioAssay.
